Ten compounds from PubChem BioAssay (NCI) can be followed below.

Molecules are shown by their SMILES. The panel holds about 79,000 compounds, 15% with a hit somewhere; the sample as a whole holds those more often. A number with no mark means an inactive call. Calls of active or inactive are those of the source. Cut-off read from the data, not from the text of the source: active = growth inhibition above about 70%; inactive = the rest.

Assay [1] can be described thus: NCI Yeast Anticancer Drug Screen. Data for the rad50 strain (AID 155).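 Note: 0% = growth of vehicle-only cultures of the same strain.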 As to conditions: S. cerevisiae rad50 strain growth inhibition, active compounds read high. In short, it runs like this: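 Readout: growth inhibition relative to vehicle-treated cultures. Compound exposure was carried out in a genetically defined yeast strain deficient in DNA damage repair.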
Assay [2] can be described thus: NCI Yeast Anticancer Drug Screen. Data for the mec2-1 strain (AID 157). As to conditions: S. cerevisiae mec2-1 strain, active compounds read high. The essentials: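 Mutant yeast (mec2-1) grown with compound; growth inhibition relative to vehicle control reported.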
Assay [3] is described as follows: NCI Yeast Anticancer Drug Screen. Data for the sgs1 mgt1 strain (AID 161).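 Note: 0% = growth of cultures given vehicle only.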 Particulars: S. cerevisiae sgs1 mgt1 strain, active compounds read high. The essentials:
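Yeast cells carrying a defined DNA-repair defect were exposed to test compounds. Growth inhibition was measured relative to vehicle-treated controls.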

Assay [4] can be described thus: NCI Yeast Anticancer Drug Screen. Data for the cln2 rad14 strain (AID 165).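 Note: 0% = growth equal to vehicle treated cultures.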 As to conditions: S. cerevisiae cln2 rad14 strain, active compounds read high. In short, it runs like this: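 Readout is yeast growth inhibition versus vehicle-treated controls, using a strain with cln2 and rad14 alterations exposed to compound.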
Assay [5] in a line: NCI Yeast Anticancer Drug Screen. Data for the bub3 strain (AID 167). Particulars: S. cerevisiae bub3 mutant strain, active compounds read high. The essentials: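 Readout: yeast growth inhibition, expressed relative to vehicle-only wells. The test organism is a mutant strain from a panel with lesions in DNA repair or checkpoint genes.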
A short description of assay [6]: NCI Yeast Anticancer Drug Screen. Data for the mlh1 rad18 strain (AID 175). As to conditions: S. cerevisiae mlh1 rad18 strain growth inhibition, active compounds read high. The essentials: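 Genetically defined yeast (DNA repair-deficient) exposed to compounds; growth inhibition determined relative to vehicle.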
Where [7] appears, read: at 5.0 µM (retest, dose inferred, filed as 0.5).
Setting [8] is: at 50.0 µM (retest, dose inferred, filed as 5.0).

In the case of `COc1ccc(C2c3cn[nH]c3CC3CCCCC32)cc1` (stereo not given), the growth inhibition in assay [1] (setting [7]) is 25%; in assay [1] (setting [8]), 98% (active); in assay [1] (at 50.0 µM), 75.8% (active); in assay [2] (setting [7]), -8%; in assay [2] (setting [8]) it was 99% (active); in assay [2] (at 50.0 µM), 83.8% (active). Besides, the growth inhibition is 9% in assay [3] (setting [7]); 98% (active) in assay [3] (setting [8]); 85.5% (active) in assay [3] (at 50.0 µM); 31% in assay [4] (setting [7]); 99% (active) in assay [4] (setting [8]); 89.8% (active) in assay [4] (at 50.0 µM). The growth inhibition was -20% in assay [5] (setting [7]); 99% (active) in assay [5] (setting [8]); 88.3% (active) in assay [5] (at 50.0 µM); 8% in assay [6] (setting [7]); 98% (active) in assay [6] (setting [8]); 90.7% (active) in assay [6] (at 50.0 µM).
`N#CCc1ccc2c(c1)Sc1ccccc1O2`: the growth inhibition in assay [1] (setting [7]) was -159%; in assay [1] (setting [8]) it was -54%; in assay [1] (at 50.0 µM), 90.5% (active); in assay [2] (setting [7]) it was -49%; in assay [2] (setting [8]), -26%; in assay [2] (at 50.0 µM), 31.8%. Also, the growth inhibition in assay [3] (setting [7]) was -58%; in assay [3] (setting [8]) it was -13%; in assay [3] (at 50.0 µM), 53%; in assay [4] (setting [7]), -57%; in assay [4] (setting [8]), -35%; in assay [4] (at 50.0 µM) it was -5.85%. For the same compound, the growth inhibition is -62% in assay [5] (setting [7]); -33% in assay [5] (setting [8]); 50.2% in assay [5] (at 50.0 µM); -122% in assay [6] (setting [7]); -45% in assay [6] (setting [8]); 73.8% (active) in assay [6] (at 50.0 µM).
Take `CC(=O)C(C(=O)CCSCCO)C(SCCO)c1ccc(Cl)c(Cl)c1` (stereo not given): the growth inhibition in assay [1] (setting [7]) was -1%; in assay [1] (setting [8]) it was 64%; in assay [1] (at 50.0 µM), 59.4%; in assay [2] (setting [7]) it was -3%; in assay [2] (setting [8]) it was 63%; in assay [2] (at 50.0 µM) it was 79% (active). In addition, the growth inhibition was -1% in assay [3] (setting [7]); 81% (active) in assay [3] (setting [8]); 71.8% (active) in assay [3] (at 50.0 µM); -4% in assay [4] (setting [7]); 55% in assay [4] (setting [8]); 40.1% in assay [4] (at 50.0 µM). For the same compound, the growth inhibition in assay [5] (setting [7]) was -6%; in assay [5] (setting [8]), 70% (active); in assay [5] (at 50.0 µM), 62.4%; in assay [6] (setting [7]), -3%; in assay [6] (setting [8]) it was 73% (active); in assay [6] (at 50.0 µM), 73.8% (active).
Take `O=C(O)CCCCCCC(=O)CCl`: the growth inhibition in assay [1] (setting [7]) is 30%; in assay [1] (setting [8]), 74% (active); in assay [1] (at 50.0 µM), 72% (active); in assay [2] (setting [7]), 22%; in assay [2] (setting [8]) it was 82% (active); in assay [2] (at 50.0 µM), 83.5% (active). Besides, the growth inhibition was 24% in assay [3] (setting [7]); 74% (active) in assay [3] (setting [8]); 66.2% in assay [3] (at 50.0 µM); 25% in assay [4] (setting [7]); 38% in assay [4] (setting [8]); 23.9% in assay [4] (at 50.0 µM). Also, the growth inhibition in assay [5] (setting [7]) is 30%; in assay [5] (setting [8]) it was 78% (active); in assay [5] (at 50.0 µM), 58.4%; in assay [6] (setting [7]) it was 19%; in assay [6] (setting [8]), 86% (active); in assay [6] (at 50.0 µM), 72.9% (active).
Consider `COc1ccc(CSC(=S)Nc2ccc(Cl)c([N+](=O)[O-])c2)cc1`, for which the growth inhibition in assay [1] (setting [7]) was 48%; in assay [1] (setting [8]) it was 92% (active); in assay [1] (at 50.0 µM), 88.5% (active); in assay [2] (setting [7]), 50%; in assay [2] (setting [8]), 95% (active); in assay [2] (at 50.0 µM) it was 77.1% (active). For the same compound, the growth inhibition was 56% in assay [3] (setting [7]); 99% (active) in assay [3] (setting [8]); 88.4% (active) in assay [3] (at 50.0 µM); 43% in assay [4] (setting [7]); 97% (active) in assay [4] (setting [8]); 9% in assay [4] (at 50.0 µM). The growth inhibition is 77% (active) in assay [5] (setting [7]); 99% (active) in assay [5] (setting [8]); 21.5% in assay [5] (at 50.0 µM); 79% (active) in assay [6] (setting [7]); 98% (active) in assay [6] (setting [8]); 94.1% (active) in assay [6] (at 50.0 µM).
Consider `O=C1OC(c2ccccc2)(c2ccc(-c3ccccc3O)cc2)c2ccccc21` (stereo not given), for which the growth inhibition was 87% (active) in assay [1] (setting [7]); 90% (active) in assay [1] (setting [8]); 94.2% (active) in assay [1] (at 50.0 µM); 71% (active) in assay [2] (setting [7]); 92% (active) in assay [2] (setting [8]); 95.1% (active) in assay [2] (at 50.0 µM). For the same compound, the growth inhibition in assay [3] (setting [7]) is 89% (active); in assay [3] (setting [8]), 93% (active); in assay [3] (at 50.0 µM), 93% (active); in assay [4] (setting [7]), 60%; in assay [4] (setting [8]), 90% (active); in assay [4] (at 50.0 µM), 92.9% (active). In addition, the growth inhibition in assay [5] (setting [7]) was 61%; in assay [5] (setting [8]) it was 90% (active); in assay [5] (at 50.0 µM), 95.1% (active); in assay [6] (setting [7]), 92% (active); in assay [6] (setting [8]) it was 91% (active); in assay [6] (at 50.0 µM) it was 93.5% (active).
As to `O=C1SC(c2ccccc2)=S=C1c1ccccc1`, the growth inhibition was 18% in assay [1] (setting [7]); 28% in assay [1] (setting [8]); 40% in assay [1] (at 50.0 µM); 24% in assay [2] (setting [7]); 39% in assay [2] (setting [8]); 46.8% in assay [2] (at 50.0 µM). For the same compound, the growth inhibition in assay [3] (setting [7]) is 21%; in assay [3] (setting [8]), 44%; in assay [3] (at 50.0 µM), 37.4%; in assay [4] (setting [7]), 13%; in assay [4] (setting [8]), 13%; in assay [4] (at 50.0 µM), 24.6%. Besides, the growth inhibition in assay [5] (setting [7]) was 20%; in assay [5] (setting [8]), 54%; in assay [5] (at 50.0 µM) it was 13.8%; in assay [6] (setting [7]) it was 33%; in assay [6] (setting [8]) it was 38%; in assay [6] (at 50.0 µM), -25.4%.
As to `CCCCCOCC(=O)OC`, the growth inhibition in assay [1] (setting [7]) was -1%; in assay [1] (setting [8]), 13%; in assay [1] (at 50.0 µM), -1.9%; in assay [2] (setting [7]) it was 0%; in assay [2] (setting [8]), 5%; in assay [2] (at 50.0 µM), -11.6%. Moreover, the growth inhibition was -1% in assay [3] (setting [7]); 5% in assay [3] (setting [8]); -16.2% in assay [3] (at 50.0 µM); 2% in assay [4] (setting [7]); 0% in assay [4] (setting [8]); 44.2% in assay [4] (at 50.0 µM). The growth inhibition is 0% in assay [5] (setting [7]); 7% in assay [5] (setting [8]); -1.3% in assay [5] (at 50.0 µM); 2% in assay [6] (setting [7]); 7% in assay [6] (setting [8]); -15.1% in assay [6] (at 50.0 µM).
As to `CCCCCCN(CCCCCC)CCC(=O)c1ccc2cc(Cl)c3ccccc3c2c1`, the growth inhibition in assay [1] (setting [7]) was 29%; in assay [1] (setting [8]) it was 90% (active); in assay [1] (at 50.0 µM), 78.4% (active); in assay [2] (setting [7]) it was -28%; in assay [2] (setting [8]), 95% (active); in assay [2] (at 50.0 µM), 82% (active). Besides, the growth inhibition in assay [3] (setting [7]) is 33%; in assay [3] (setting [8]) it was 95% (active); in assay [3] (at 50.0 µM) it was 78.2% (active); in assay [4] (setting [7]), 3%; in assay [4] (setting [8]), 88% (active); in assay [4] (at 50.0 µM) it was 31.8%. Further, the growth inhibition in assay [5] (setting [7]) was 5%; in assay [5] (setting [8]) it was 94% (active); in assay [5] (at 50.0 µM), 33.2%; in assay [6] (setting [7]) it was 17%; in assay [6] (setting [8]) it was 91% (active); in assay [6] (at 50.0 µM), 87.8% (active).
Turning to `O=C(O)c1nnsc1-c1ccc(-c2snnc2C(=O)O)cc1`, the growth inhibition in assay [1] (setting [7]) was 2%; in assay [1] (setting [8]) it was 14%; in assay [1] (at 50.0 µM) it was 22%; in assay [2] (setting [7]), -2%; in assay [2] (setting [8]) it was 18%; in assay [2] (at 50.0 µM) it was 23.1%. Moreover, the growth inhibition in assay [3] (setting [7]) was -4%; in assay [3] (setting [8]) it was 30%; in assay [3] (at 50.0 µM) it was -6.3%; in assay [4] (setting [7]) it was 21%; in assay [4] (setting [8]) it was 0%; in assay [4] (at 50.0 µM) it was 39.3%. Moreover, the growth inhibition is 25% in assay [5] (setting [7]); 6% in assay [5] (setting [8]); 35.1% in assay [5] (at 50.0 µM); 7% in assay [6] (setting [7]); 9% in assay [6] (setting [8]); 3.3% in assay [6] (at 50.0 µM).
